Records with an inconclusive call do not appear. Calls of active or inactive are those of the source. Unless noted, calls come from the whole dose curve; as a rule, active = well fitted curve in the direction sought with a large enough effect in the repeat runs; inconclusive = weak or mixed curves; inactive = no such curve, though single readings can be large; an effect the other way counts as inactive or inconclusive.
What was measured:
[1] = target: Peroxisome proliferator-activated receptor delta (Homo sapiens) (UniProt Q03181); test: qHTS assay to identify small molecule agonists of the peroxisome proliferator-activated receptor delta (PPARd) signaling pathway (AID 743212; calls by dose curve)
Sequence of Peroxisome proliferator-activated receptor delta (Homo sapiens) (Q03181 whole entry, looked up): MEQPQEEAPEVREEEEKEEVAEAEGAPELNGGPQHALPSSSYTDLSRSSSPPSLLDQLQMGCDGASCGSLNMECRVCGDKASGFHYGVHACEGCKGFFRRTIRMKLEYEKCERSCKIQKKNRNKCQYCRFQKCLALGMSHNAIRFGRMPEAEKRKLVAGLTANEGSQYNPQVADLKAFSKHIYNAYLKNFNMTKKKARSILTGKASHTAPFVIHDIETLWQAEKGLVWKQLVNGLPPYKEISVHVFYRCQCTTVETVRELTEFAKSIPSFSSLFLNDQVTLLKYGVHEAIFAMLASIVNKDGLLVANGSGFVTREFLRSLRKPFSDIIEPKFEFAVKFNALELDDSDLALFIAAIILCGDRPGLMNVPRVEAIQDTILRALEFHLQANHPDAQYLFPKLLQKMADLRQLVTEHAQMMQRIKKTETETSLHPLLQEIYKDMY
Summary of the method: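 HEK293H UAS-bla reporter cells, human PPARd system; compounds delivered in DMSO after 5 h plating, then at 37 C. Beta-lactamase FRET read, 2 h RT substrate step.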

[2] = qHTS assay to identify small molecule antagonists of the peroxisome proliferator-activated receptor delta (PPARd) signaling pathway - cell viability counter screen (AID 743213); note: nearly all actives have a fitted effect of over 50% in size
Summary of the method: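 Same-well viability: cells pre-incubated 5 h, dosed with compound plus 300 nM L165041, kept 17 h at 37 C, FRET substrate 2 h RT, then CellTiter-Glo 30 min RT and luminescence.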

[3] = target: Peroxisome proliferator-activated receptor delta (Homo sapiens) (UniProt Q03181); test: qHTS assay to identify small molecule antagonists of the peroxisome proliferator-activated receptor delta (PPARd) signaling pathway (AID 743215; active = well fitted inhibition curve with a large enough effect in the signal ratio in the repeat runs, not every such curve was filed as active; the % refers to the signal ratio;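 note: cells stimulated with agonist L165041 at 300 nM final during compound exposure; series mostly up to about 62 µM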)
Summary of the method: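 HEK293H UAS-bla, PPARd; agonist L165041 300 nM final with cpd in DMSO; 37 C 17 h; FRET substrate, RT 2 h; fluorescence intensity.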

[4] = qHTS assay to identify small molecule agonists of the farnesoid-X-receptor (FXR) signaling pathway - cell viability counter screen (AID 743218); note: nearly all actives have a fitted effect of over 45% in size
Summary of the method: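 Parallel cytotoxicity test: compound-treated (16 h, 37 C) HEK 293T FXR-bla reporter cells were lysed with CellTiter-Glo and luminescence recorded.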

[5] = qHTS assay to identify small molecule antagonists of the farnesoid-X-receptor (FXR) signaling pathway - cell viability counter screen (AID 743221; active = well fitted cell-killing curve with a large enough effect in the repeat runs, not every such curve was filed as active; note: nearly all actives have a fitted effect of over 50% in size)
Summary of the method: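 GeneBLAzer FXR-UAS-bla HEK 293T cells, compound plus chenodeoxycholic acid (50 uM final), 16 h at 37 C. CellTiter-Glo added to the same wells after the beta-lactamase read; luminescence read after 30 min at room temperature as viability.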

[6] = target: Vitamin D3 receptor (Homo sapiens) (UniProt P11473); test: qHTS assay to identify small molecule agonists of the vitamin D receptor (VDR) signaling pathway (AID 743222; calls by dose curve)
Sequence of Vitamin D3 receptor (Homo sapiens) (P11473 whole entry, looked up): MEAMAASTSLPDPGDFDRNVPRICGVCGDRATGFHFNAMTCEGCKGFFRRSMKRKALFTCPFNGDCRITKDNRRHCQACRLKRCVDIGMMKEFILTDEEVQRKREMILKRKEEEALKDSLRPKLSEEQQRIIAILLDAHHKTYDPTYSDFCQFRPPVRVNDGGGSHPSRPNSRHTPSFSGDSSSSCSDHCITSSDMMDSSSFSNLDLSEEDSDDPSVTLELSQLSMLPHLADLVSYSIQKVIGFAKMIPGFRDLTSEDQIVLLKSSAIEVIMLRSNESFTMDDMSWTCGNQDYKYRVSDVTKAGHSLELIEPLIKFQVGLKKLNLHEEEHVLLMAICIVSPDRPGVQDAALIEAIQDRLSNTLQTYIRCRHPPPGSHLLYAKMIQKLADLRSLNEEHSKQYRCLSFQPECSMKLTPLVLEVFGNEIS
Summary of the method: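 In VDR-bla cells, compound-induced beta-lactamase expression is quantified by FRET substrate fluorescence. Treatment lasts 16 h at 37C; substrate develops 2 h at room temperature.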

[7] = target: Vitamin D3 receptor (Homo sapiens) (UniProt P11473); test: qHTS assay to identify small molecule antagonists of the vitamin D receptor (VDR) signaling pathway (AID 743223; active = well fitted inhibition curve with a large enough effect in the signal ratio in the repeat runs, not every such curve was filed as active; the % refers to the signal ratio)
Summary of the method: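 VDR-bla cells were treated with compound plus 3 nM final 1alpha,25-dihydroxyvitamin D3 for 16 h at 37C. Beta-lactamase reporter read by B/G FRET substrate fluorescence after 2 h at room temperature. qHTS format.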

[8] = qHTS assay to identify small molecule agonists of the vitamin D receptor (VDR) signaling pathway - cell viability counter screen (AID 743224); note: series mostly up to about 63 µM; nearly all actives have a fitted effect of over 50% in size
Summary of the method: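 Plated VDR-bla cells (4 h, 37C) received compound, incubated 16 h, then LiveBLAzer substrate 2 h RT; CellTiter-Glo added afterwards, luminescence read at 30 min.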

[9] = target: Bile acid receptor (Homo sapiens) (UniProt Q96RI1); test: qHTS assay to identify small molecule agonists of the farnesoid-X-receptor (FXR) signaling pathway (AID 743220; active = well fitted activation curve with a large enough effect in the signal ratio in the repeat runs, not every such curve was filed as active; the % refers to the signal ratio)
Sequence of Bile acid receptor (Homo sapiens) (Q96RI1 whole entry, looked up): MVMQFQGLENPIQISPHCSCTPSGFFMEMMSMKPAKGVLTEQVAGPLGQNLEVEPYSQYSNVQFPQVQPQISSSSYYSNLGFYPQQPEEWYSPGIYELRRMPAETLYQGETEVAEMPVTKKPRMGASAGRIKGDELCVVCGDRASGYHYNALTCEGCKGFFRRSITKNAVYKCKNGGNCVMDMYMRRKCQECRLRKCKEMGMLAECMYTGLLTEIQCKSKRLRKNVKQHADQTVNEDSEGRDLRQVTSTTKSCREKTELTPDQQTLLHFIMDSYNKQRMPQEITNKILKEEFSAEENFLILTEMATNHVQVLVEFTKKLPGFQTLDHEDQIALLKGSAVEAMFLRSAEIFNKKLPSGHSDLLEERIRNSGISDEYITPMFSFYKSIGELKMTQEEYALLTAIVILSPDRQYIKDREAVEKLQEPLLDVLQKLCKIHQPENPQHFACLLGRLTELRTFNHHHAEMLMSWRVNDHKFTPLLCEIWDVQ
Summary of the method: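 Beta-lactamase reporter under UAS control in GeneBLAzer FXR HEK 293T cells (5000/well) measured with LiveBLAzer FRET substrate after 2 h at room temperature. Compound exposure lasted 16 h at 37C.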

[10] = target: Bile acid receptor (Homo sapiens) (UniProt Q96RI1); test: qHTS assay to identify small molecule antagonists of the farnesoid-X-receptor (FXR) signaling pathway (AID 743217; active = well fitted inhibition curve with a large enough effect in the signal ratio in the repeat runs, not every such curve was filed as active; the % refers to the signal ratio)
Summary of the method: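 GeneBLAzer FXR-UAS-bla HEK 293T, CDCA-stimulated (50 uM final). Compound treatment 16 h, 37 °C. Detection: beta-lactamase cleavage of B/G FRET substrate, fluorescence.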
% is set by controls: 0 for no effect and ±100 for the full control effect.

CCN(CC#N)c1cccc(C)c1
inactive: outcome [1] | outcome [2] | outcome [3] | outcome [4] | outcome [5] | outcome [6] | outcome [7] | outcome [8]

CCN(Cc1ccccc1)c1ccccc1
inactive: outcome [1] | outcome [2] | outcome [3] | outcome [4] | outcome [5] | outcome [8]

CCOC(=O)CCC(=O)OCC
inactive: outcome [1] | outcome [2] | outcome [3] | outcome [4] | outcome [5] | outcome [7]

N[C@@H](CCC(=O)O)C(=O)O
inactive: outcome [1] | outcome [2] | outcome [3] | outcome [4] | outcome [5] | outcome [7] | outcome [8]

CCCCOCCOC(=O)CCCCCCCCC(=O)OCCOCCCC
inactive: outcome [1] | outcome [2] | outcome [3] | outcome [4] | outcome [5] | outcome [8]

CCOC(=O)c1ccccc1
inactive: outcome [1] | outcome [2] | outcome [3] | outcome [4] | outcome [5] | outcome [6] | outcome [7] | outcome [8]

CC[N+](CC)(CC)CCOc1cccc(OCC[N+](CC)(CC)CC)c1OCC[N+](CC)(CC)CC
inactive: outcome [1] | outcome [2] | outcome [3] | outcome [4] | outcome [5] | outcome [8]

CCOc1ccccc1OCC
inactive: outcome [1] | outcome [2] | outcome [3] | outcome [4] | outcome [5] | outcome [7] | outcome [8]

CC(=O)N[C@H]1[C@H]([C@H](O)[C@H](O)CO)OC(C(=O)O)=C[C@@H]1N=C(N)N
inactive: outcome [1] | outcome [2] | outcome [3] | outcome [4] | outcome [5] | outcome [6] | outcome [8]

CC(C)(N)C#N
inactive: outcome [1] | outcome [2] | outcome [3] | outcome [4] | outcome [5] | outcome [8]

CCC(=O)OCc1ccccc1
inactive: outcome [1] | outcome [2] | outcome [3] | outcome [4] | outcome [5] | outcome [7]

CC(C)(C)OC(=O)c1cccc(N)c1
inactive: outcome [1] | outcome [2] | outcome [3] | outcome [4] | outcome [5] | outcome [7] | outcome [8]

COC(=O)C1=C(C)NC(C)=C(C(=O)OC(C)C)C1c1cccc2nonc12 (stereo not given)
inactive: outcome [1] | outcome [2] | outcome [3] | outcome [4] | outcome [5] | outcome [6] | outcome [8]

COCCOC[C@H](CC1(C(=O)NC2CCC(C(=O)O)CC2)CCCC1)C(=O)Oc1ccc2c(c1)CCC2 (stereo not given in full)
inactive: outcome [1] | outcome [2] | outcome [3] | outcome [4] | outcome [5] | outcome [6] | outcome [8]

CC(=O)c1ccccc1[N+](=O)[O-]
inactive: outcome [1] | outcome [2] | outcome [3] | outcome [4] | outcome [5] | outcome [7] | outcome [8]

OCCCCCO
inactive: outcome [1] | outcome [2] | outcome [3] | outcome [4] | outcome [5] | outcome [8]

COc1ccccc1OCC1CNC(=O)O1 (stereo not given)
inactive: outcome [1] | outcome [2] | outcome [3] | outcome [4] | outcome [5] | outcome [6] | outcome [7] | outcome [8]

CC1CCC(CO)CC1 (stereo not given)
inactive: outcome [1] | outcome [2] | outcome [3] | outcome [4] | outcome [5] | outcome [6] | outcome [8]

NC(CCC(=O)O)C(=O)O (stereo not given)
inactive: outcome [1] | outcome [2] | outcome [3] | outcome [4] | outcome [5] | outcome [8]

O=C1CCCCCCCCCCCCCCO1
inactive: outcome [1] | outcome [2] | outcome [3] | outcome [4] | outcome [5] | outcome [6] | outcome [8]

CCNS(=O)(=O)c1ccc(C)cc1
inactive: outcome [1] | outcome [2] | outcome [3] | outcome [4] | outcome [5] | outcome [8]

CCOC(=O)c1cnc2c(cnn2CC)c1NN=C(C)C
inactive: outcome [1] | outcome [2] | outcome [4] | outcome [5] | outcome [7] | outcome [8]

O=C(c1ccccc1O)c1ccccc1O
inactive: outcome [1] | outcome [2] | outcome [4] | outcome [9] | outcome [5] | outcome [6] | outcome [7] | outcome [8]

COC(=O)Nc1ccc(Cl)c(Cl)c1
inactive: outcome [1] | outcome [2] | outcome [3] | outcome [9] | outcome [5] | outcome [6] | outcome [8]

CCCCN1C=CN(C)C1
inactive: outcome [1] | outcome [2] | outcome [3] | outcome [4] | outcome [6] | outcome [7]

Clc1cc(Cl)cc(Cl)c1
inactive: outcome [1] | outcome [3] | outcome [4] | outcome [5] | outcome [6] | outcome [7] | outcome [8]

CC[C@H]1OC(=O)[C@H](C)[C@@H](O[C@H]2C[C@@](C)(OC)[C@@H](O)[C@H](C)O2)[C@H](C)[C@@H](O[C@@H]2O[C@H](C)C[C@H](N(C)C)[C@H]2O)[C@](C)(OC)C[C@@H](C)C(=O)[C@H](C)[C@@H](O)[C@]1(C)O
inactive: outcome [1] | outcome [2] | outcome [3] | outcome [5] | outcome [8]

CC(=O)NC(=O)c1ccccc1O
inactive: outcome [1] | outcome [2] | outcome [3] | outcome [4] | outcome [5] | outcome [8]

CC(C)NNC(=O)c1ccncc1
inactive: outcome [1] | outcome [3] | outcome [4] | outcome [5] | outcome [7]

Cc1cc(C)c(N=Nc2c(O)c(S(=O)(=O)O)cc3cc(S(=O)(=O)O)ccc23)cc1C
inactive: activation [1] 6.93% [at 5.95 µM] | ratio activity, negative = inhibition [3] 0.853% [at 6.26 µM] | viability change, negative = cytotoxic [4] 0.0024% [at 5.95 µM] | activity change, negative = cytotoxicity [5] 0.502% [at 5.95 µM] | activation [6] 0.83% [at 6.01 µM] | activity change, negative = cytotoxicity [8] -8.28% [at 5.95 µM]

O=S(=O)(O)c1cc(O)c(O)c(S(=O)(=O)O)c1
inactive: outcome [1] | outcome [2] | outcome [10] | outcome [4] | outcome [9] | outcome [5] | outcome [6] | outcome [8]
